PubChem BioAssay

These molecules were tested against Calmodulin-1 (Homo sapiens) (UniProt P0DP23) (assay: small molecules binding Ca-loaded calmodulin-1 – biochemical, small-molecule microarray, Cy5-labelled CALM1, plus calcium, artefact control for SMM control-protein annotation, profiling panel (AID 1112;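 note: score merges spot fluorescence with signal to noise from triplicate slides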)). Conditions: Cy5-CALM1 binding fluorescence, higher = more signal.
`C[C@@H]1NC(=O)[C@@H](Cc2ccccc2)NC(=O)[C@@]23C(=O)N[C@@H](Cc4ccccc4)C2[C@H](C)[C@@]2(C)O[C@H]2C3/C=C/C/C=C\CNC1=O` (stereo not given in full) was tested, and the composite z-score was -1.16. Molecule `COc1cccc(C)c1NC(=O)O[C@H]1[C@H](OC(=O)Nc2ccc3c(c2)OCO3)[C@@H](OC(=O)Nc2ccc3c(c2)OCO3)[C@@H](OC)O[C@@H]1CO` has a composite z-score of -1.04. `C=C(COC)/C(=C/C[C@H](OC(=O)c1ccncc1)c1ccc(CO)o1)c1cnc2ccccc2c1` showed a composite z-score of -0.91. Work on `CC(C)=C1C(=O)C(c2ccccc2)=C2CN3C(=O)N(CCc4ccccc4)C(=O)[C@]3(Cc3ccc(C(F)(F)F)cc3)[C@H]21` yielded a composite z-score of 0.953. Molecule `CCCCNC(=O)c1ccc(C#CC(C)(C)C)c(OC(C)=O)c1` has a composite z-score of -0.526. For `C=CCC(OC(C)=O)[C@@H]1[C@@H](N(Cc2cccc3ccccc23)C(=O)Cc2ccc(OC)cc2)c2cc(OCCCO)ccc2N1C(=O)c1ccc(-c2ccccc2)cc1` (stereo not given in full), the composite z-score was 0.726. `COc1cc(NN2C(C(O)c3ccc(N(C)C)cc3)C=CC3C(=O)N(c4ccccc4)C(=O)C32)cc(OC)c1OC` (stereo not given) gave a composite z-score of 0.0572. Molecule `CCCC[C@@H](O)C1=C(COC)C[C@H]2C(=O)N(C)C(=O)[C@H]2[C@H]1CO` has a composite z-score of -0.573. Work on `CC1CC/C=C\[C@H]2OC34C=CCN(c5ccc6ccccc6c5)C(=O)[C@H]3N(CCCO)C(=O)[C@@H]4C2C(=O)O1` (stereo not given in full) yielded a composite z-score of -0.028. `CC(C)C(CO)N1C(=O)[C@@H]2[C@H]3C(=O)OCC=C[C@H]3OC23C=CCN(c2ccc(Cl)cc2)C(=O)[C@@H]13` (stereo not given in full) gave a composite z-score of -0.499. `CCCN1C(=O)[C@@]2(Cc3ccccc31)N=C(c1ccc(OCCCO)cc1)O[C@H]2c1ccccc1` gave a composite z-score of -0.29. In the case of `O=C(O)[C@@H]1[C@@H]2C(=O)N(c3ccccc3)C(=O)[C@@H]2C[C@@H]1Sc1ccccc1`, the composite z-score is reported as 0.474. For `COCCOC(=O)N1C(=O)[C@@]2(c3cc(C#CCNC(N)=O)ccc31)[C@H](C(N)=O)[C@H]1C(=O)O[C@H](c3ccccc3)[C@H](c3ccccc3)N1[C@@H]2c1ccccc1OCCO`, the composite z-score was -0.304. In the case of `COC(=O)[C@@]1(Cc2ccc(OC)cc2)[C@H]2c3cc(C(=O)N4CCCC4)n(CCO)c3C[C@H]2CN1C(=O)c1ccccc1`, the composite z-score is reported as 0.173. With `C[N+](C)(C)CCCCCCNC(=O)[C@@H]1C[C@@H]2C(=O)N3CCC[C@H]3C(=O)N2[C@@H]1c1ccc(O)cc1` the composite z-score was -0.887. With `O=C1O[C@@H](c2ccccc2)[C@@H](c2ccccc2)N2[C@@H](c3ccc(O)cc3)[C@]3(C(=O)Nc4ccc(C#CCCO)cc43)[C@@H](C(=O)N3CCN(c4ncccn4)CC3)[C@H]12` the composite z-score was -0.948. `CC(C)c1ccc(NN2C(C(O)c3ccc(F)cc3)C=CC3C(=O)N(c4ccccc4)C(=O)C32)cc1` (stereo not given) showed a composite z-score of -0.0298. `C[N+](C)(C)CCCC[C@@H]1NC(=O)[C@@H]2C[C@H](C(=O)NCCCCCCN)[C@H](c3cccc(OCCO)c3)N2C1=O` gave a composite z-score of 1.48. In the case of `Cc1ccc(S[C@]2(C(=O)NCC(F)(F)F)CC(=O)N(Cc3cc(C(F)(F)F)cc(C(F)(F)F)c3)[C@@H]2c2ccc(CO)cc2I)cc1`, the composite z-score is reported as 0.0808. `C=C[C@H]1C(C(=O)OCC)=CC[C@@H](c2ccccc2)N1S(=O)(=O)c1ccc(C)cc1` was tested, and the composite z-score was -0.0986. Work on `CCCCN1CC=CC23O[C@@H]4/C=C\CCCOC(=O)C4[C@H]2C(=O)N(CCO)[C@@H]3C1=O` (stereo not given in full) yielded a composite z-score of 0.278. Work on `CCCCN1CC=CC23O[C@@H]4/C=C\CCC(C)OC(=O)C4[C@H]2C(=O)N(CCCO)[C@@H]3C1=O` (stereo not given in full) yielded a composite z-score of 0.458. `O=C(NCc1ccc(F)cc1)[C@H]1C[C@H]2C(=O)NCC(=O)N2[C@H]1c1ccc(O)cc1` was tested, and the composite z-score was 0.0871. Molecule `CCOC(=O)C[C@H]1[C@H](OC(=O)Cc2ccc3c(c2)OCO3)[C@@H](NC(=O)c2ccc3ccccc3n2)c2cc(OCCCO)ccc2N1C(=O)c1ccccc1` has a composite z-score of -0.564. For `COc1cc2c(cc1O)C(C1CC1)N(C)CC2` (stereo not given), the composite z-score was -0.193. `COC(=O)C1=CC(CCCO)=CC(c2cccs2)N(Cc2cccc(OC(F)(F)F)c2)C=C1C(=O)OC` (stereo not given) gave a composite z-score of 0.804. With `COCCCNC(=O)[C@@]1(Sc2ccc(C)cc2)CC(=O)N(C2Cc3ccccc3C2)[C@@H]1c1ccc(CO)cc1` the composite z-score was -0.0232. With `CN(C)c1ccc(C(O)C2C=CC3C(=O)NC(=O)C3N2Nc2ccccn2)cc1` (stereo not given) the composite z-score was -0.733. Work on `COc1ccccc1CN1C(=O)c2ccccc2[C@](Cc2ccccc2I)(C(=O)O)[C@@H]1c1ccc(CO)cc1` yielded a composite z-score of 0.477. Work on `CC(C)N1CC=CC23O[C@@H]4C=CCCOC(=O)C4[C@H]2C(=O)N(CCCO)[C@@H]3C1=O` (stereo not given in full) yielded a composite z-score of -0.694. Work on `COc1ccc(C(=O)Nc2ccc(CN3C(=O)[C@]4(O[C@H](CC(=O)N5Cc6ccccc6C[C@H]5CO)[C@@H]([Si](C)(C)c5ccc(OC)cc5)[C@@H]4C)c4ccccc43)cc2)cc1` yielded a composite z-score of -0.376. For `Cn1cccc1C(O)C1C=CC2C(=O)N(c3ccccc3)C(=O)C2N1Nc1ccccc1` (stereo not given), the composite z-score was 0.405. For `CCOC(=O)C[C@H]1[C@H](OC(=O)c2cc3ccccc3oc2=O)[C@@H](NC(=O)CC(C)C)c2cc(OCCCO)ccc2N1C(=O)c1ccc2ccccc2n1`, the composite z-score was -0.35. `CC[C@@H]1C=C(C(=O)O)[C@H](c2ccccc2)N1S(=O)(=O)c1ccc(C)cc1` gave a composite z-score of 1.03. Work on `C=CC[C@@H](OC(=O)Nc1ccc(SC)cc1)c1ccc(O)c(F)c1` yielded a composite z-score of -0.776.
